Source: ChEMBL document CHEMBL3988442, “University of Dundee, Small-Polar-MMV Screening Library” (2021)
Screen size: about 48,000 compounds; about 13,000 (27%) showed an effect of 50% or more. The list shows a part of the results.

tested on: Wolbachia pipientis; experiment: Anti-Wolbachia Cell-Based Screen; assay type: functional; parameters: scale not given: in the data most compounds retested in dose-response had high values; settings: 5 µM

| SMILES | Percent Effect |
| --- | --- |
| CNC(=O)COC1COC2(CCN(c3ccc(C)nn3)CC2)C1.O=C(O)C(F)(F)F (stereo unspecified) | -17.84% |
| Cc1cc(C)c(C#N)c(N2CCC(Cc3ccccc3)CC2)n1 | -43.81% |
| COc1ccc(C2CCCN2C(=O)Nc2ccc(OC)nc2)cc1 (stereo unspecified) | 2.775% |
| N#Cc1cccnc1OC1CCN(C(=O)c2cc(C3CC3)on2)CC1 | -1.829% |
| Cc1noc(CCCC(=O)N2CCCCC2c2nccs2)n1 (stereo unspecified) | 4.452% |
| Cc1n[nH]cc1CNCC1(c2cccc(F)c2)CCOCC1.Cl | 8.493% |
| CCC(=O)Nc1cc(Cl)ccc1C(=O)N(C)Cc1noc(CC)n1 | -2.438% |
| Cn1c(C2CCCN2C(=O)CN2CSCC2=O)nc2ccccc21 (stereo unspecified) | -5.788% |
| CCn1ncc2c1CCCC2NCC1=Cc2ccccc2OC1 (stereo unspecified) | -5.815% |
| Cc1ccc(C(=O)NC2CCN(C(=O)NCc3ccccn3)CC2)o1 | 118.1% |
| CCNC(=O)[C@@H]1C[C@@H](n2cc(CC3CCCCC3)nn2)CN1 | 1.299% |
| Cc1nn(C)c(N2CCOCC2)c1CNCC1CCS(=O)(=O)C1 (stereo unspecified) | -15.3% |
| O=S(=O)(c1ccccc1)N1CCCCC1c1cc[nH]n1 (stereo unspecified) | 7.34% |
| CC(C)N1C[C@@H]2CN(C(=O)NCc3ccccc3)CCC[C@]2(C(=O)O)C1.O=C(O)C(F)(F)F | -4.508% |
| CC(NCC1CCN(CCO)CC1)c1ccc(OC(F)(F)F)cc1 (stereo unspecified) | 5.514% |
| Cc1noc(C)c1CCN1CCCC1c1nc2cc(F)ccc2[nH]1 (stereo unspecified) | -25.67% |
| CNC(=O)[C@H]1C[C@@H]2CN(S(=O)(=O)c3ccc(OC)cc3)C[C@@H]2N1C.O=C(O)C(F)(F)F | -8.898% |
| c1cc(CN2CCCCC2)cc(NCc2cc[nH]n2)c1 | 0.9619% |
| CN1CCCC2(CCN(S(=O)(=O)c3c(Cl)nc4sccn34)C2)C1=O (stereo unspecified) | -6.903% |
| CC(=O)N1CCCc2sc(C(=O)NC3CC3)nc21 | 2.286% |
| COCCN(C)CC(=O)N1C[C@H]2CC[C@@H]1CN(C(=O)c1ccncc1)C2 | 3.629% |
| COc1cc(NC(=O)c2nc3ccccc3n(C)c2=O)cc(OC)c1 | 112.5% |
| O=C(CSCCN1CCOCC1)N1CCc2ccccc2C1 | 125% |
| O=S1(=O)CCCN1Cc1coc(-c2cccs2)n1 | 4.552% |
| COc1ccc(N2CCN(C(=O)Cn3nc(C)c(C)c3C)C(C)C2)cc1 (stereo unspecified) | -0.23% |
| COc1ccc(C[C@H]2CN(Cc3ccoc3)CC[C@H]2OC)cc1.O=C(O)C(F)(F)F | 63.46% |

| SMILES | Percent Effect |
| --- | --- |
| Cc1cc(C)n(-c2cncc(NCCNC(=O)CC3CCCC3)n2)n1 | 5.332% |
| Cc1[nH]n(-c2ccccc2)c2nnc(N)c1-2 | -6.219% |
| CCNC(=O)C1CCCN(c2ccc3ccc(F)cc3n2)C1 (stereo unspecified) | 95.98% |
| O=C(Cc1ccccc1F)N1CCCCC1c1ccn2ccnc2n1 (stereo unspecified) | 125% |
| COCC(C)NC(=O)CCSc1ccc(F)cc1 (stereo unspecified) | 4.419% |
| O=C(CCc1nc2cccnc2[nH]1)NCc1cccnc1 | 5.887% |
| Cl.Cn1nc(C2CCN(C(=O)CN3CCCCC3)CC2)c2cccnc21 | 113.3% |
| Cc1nc(C2CCCN(S(C)(=O)=O)C2)sc1Br (stereo unspecified) | 114.6% |
| COc1c(CNC2CCCN(c3ncccn3)C2)c(C(C)C)nn1C (stereo unspecified) | 105% |
| COc1ccc(CN2CCC(C(N)=O)CC2)cc1SC(F)(F)F | 0.6878% |
| Cc1sc(-c2ccco2)nc1C(=O)N(CC(N)=O)C1CCCC1 | -7.156% |
| Cc1cc(C)n(C2CCCN(C(=O)c3ccn(C)c(=O)c3)C2)n1 (stereo unspecified) | -8.273% |
| CCCc1n[nH]c(C2CN(CCNS(=O)(=O)CC)CCO2)n1 (stereo unspecified) | 14.03% |
| Cc1nnc(SCCNC(=O)Cn2cnc3ccccc3c2=O)s1 | -10.12% |
| CCS(=O)(=O)N1CCC2(CN(c3cccc(C)n3)C2)C1.O=C(O)C(F)(F)F | 1.878% |
| O=C(Cc1ccsc1)N1C[C@@H]2C[C@@H](c3nnc(C4CC4)o3)O[C@@H]2C1 | 1.752% |
| CCc1cnc2c(c1NCc1ccncc1)c(=O)n(C)c(=O)n2C | -11.7% |
| NC(=O)c1ccccc1Oc1cccc(C2CCCNC2)n1 (stereo unspecified) | 178.3% |
| O=C1CCCN1CCN1CCC(c2ccn[nH]2)CC1 | 6.838% |
| CCCNC(=O)CCC(=O)n1nc(C)c2ccccc21 | 168.2% |
| CO[C@H]1CC[C@H]2[C@H]1OCCN2C(=O)c1nn(C)c2ccccc12 | 119% |
| CC(C)(C)c1noc(OCC(=O)NC2CCCC2)n1 | -14.46% |
| COc1cccc2c1OCC(Cc1cc(C(N)=O)ccn1)C2 (stereo unspecified) | 86.97% |
| CN(C)S(=O)(=O)NCc1cccnc1Oc1ccc(F)cc1F | 1.253% |
| CCc1noc(CN(C)Cc2cc(Br)ccc2OC)n1 | 4.438% |
| CC(C)c1n[nH]c(C2CN(Cc3ncc[nH]3)CCO2)n1 (stereo unspecified) | -3.355% |

| SMILES | Percent Effect |
| --- | --- |
| CC(=O)Nc1sccc1C(=O)C(C)(C)C | 20.74% |
| Cc1ncsc1C(=O)N1CCc2[nH]nc(-c3ccc4c(c3)OCO4)c2C1 | -9.39% |
| COc1cccc(-c2nc(C)c(C(=O)N[C@@H](C)C(=O)O)s2)c1 | -5.733% |
| O=C(N[C@@H]1CNCCC[C@H]1O)c1ccc(OCCN2CCOCC2)cc1 | 0.8179% |
| CSc1ncc(C(=O)N2C[C@H]3CC[C@@H]2CN(Cc2ccccc2)C3)cn1 | -11.56% |
| CCN(CC1CCOCC1)C(=O)Cn1ccccc1=O | -19.1% |
| COC(=O)c1ccoc1CN(C)CC(=O)NC1CC1 | 113.9% |
| CC(C)(C)C(N)c1nc(-c2nnc[nH]2)no1 (stereo unspecified) | -10.11% |
| COc1c(C2CCCN2C(=O)c2cccc(C(N)=O)c2)c(C)nn1C (stereo unspecified) | 8.718% |
| Cc1ccc(CN2CCc3ncc(CNC(=O)C4CCC4)n3CC2)o1.O=C(O)C(F)(F)F | 89.47% |
| CCC(CO)N(Cc1ccsc1)Cc1cccc(O)c1 (stereo unspecified) | 4.07% |
| COCCN1CCC(c2nc3ccc(NC4CCC4)cn3n2)CC1.O=C(O)C(F)(F)F | 99.27% |
| CC(C)(CO)Nc1cc(-c2ccncc2)ncn1 | 106.2% |
| CN(C)CCn1c2c(ccc1=O)CCN(Cc1ccncc1)CC2 | 102% |
| COc1cccc(CN2CCCC(Nc3cccc(F)c3)C2)c1O (stereo unspecified) | -12.95% |
| CC(C)c1ccc(S(=O)(=O)NC2(CC(N)=O)CCC2)cc1 | -1.072% |
| Cc1ccc(CN(CC(=O)NC2CCOCC2)c2ccc(F)cc2)o1 | -4.166% |
| CC(C)c1cccc(-n2cc(O)c(C(=O)O)n2)c1 | 39.26% |
| Cc1cc(C)n(CC2CN(Cc3nnsc3Cl)CCO2)n1 (stereo unspecified) | 2.291% |
| O=C(c1ccc(-n2ccnn2)cc1)N(CC1CC1)c1cccnc1 | -13.01% |
| O=S(=O)(NCC1CCN(c2cnccn2)CC1)c1c(F)cccc1F | -13.03% |
| Cc1nn(C)c(Oc2ccc(Cl)cc2)c1CN1CCOC(CN)C1 (stereo unspecified) | -15.91% |
| N#CC1(NC(=O)c2ccn(-c3ccccc3Cl)n2)CCSC1 (stereo unspecified) | -6.951% |
| Cc1n[nH]c(C)c1NC(=O)CN1CCCC(CNC(=O)C(C)(C)C)C1 (stereo unspecified) | 3.245% |
| O=C(NCCCC(=O)N1CCN(CC2CC2)c2ccccc21)C1CC1 | -7.741% |
| O=C(NCc1cccc(C(F)(F)F)c1)C(c1cccnc1)N1CCCC1 (stereo unspecified) | -10.57% |

| SMILES | Percent Effect |
| --- | --- |
| CN(CCCn1cnc2c(N)ncnc21)Cc1ccccc1 | 86.6% |
| COc1ccc(N(C)C(=O)C2CN(C)CCO2)cc1F (stereo unspecified) | 4.691% |
| CC(C)c1nn(C)c(N(C)C)c1CNCc1cccc(CN(C)C)c1.Cl | -0.8074% |
| FC1(F)CCN(Cc2ccccn2)CC12CCN(c1cnccn1)C2.O=C(O)C(F)(F)F.O=C(O)C(F)(F)F.O=C(O)C(F)(F)F (stereo unspecified) | 108% |
| CCc1nnc2n1CCN(C(=O)c1cc3c(F)cccc3[nH]1)C2 | 92% |
| Cc1c[nH]c(CN2CC[C@@]3(O)CCN(C(=O)C4CCC4)C[C@H]3C2)n1 | 3.285% |
| CNC(=O)C1(CCCc2ccncc2)CCCCN1.Cl (stereo unspecified) | 104.3% |
| CN1C(=O)CCN(C(=O)C2CC=CC2)c2ccccc21 | 2.91% |
| CCc1nc(C)c(C(=O)N2CCNCC2C(=O)Nc2ccc(C)nc2)o1 (stereo unspecified) | 1.705% |
| O=C(CCc1ccccc1F)N1CCC(Nc2cccnn2)CC1 | 101.4% |
| CSCCCN1C(=O)CC[C@H]2CN(Cc3ncc[nH]3)CC[C@H]21 | -3.327% |
| CC(C)N(Cc1ccc(C(=O)O)o1)C(C)C.Cl | -3.405% |
| Cc1cccc(C(=O)N2CCN(c3ccc(-n4cccc4)nn3)CC2)c1 | 0.6328% |
| O=C(NCCN1CCC(c2cccs2)CC1)c1ccccc1C(F)(F)F | 6.812% |
| COc1ncccc1NC(=O)N1CCCC(CNC(=O)OC(C)(C)C)C1 (stereo unspecified) | 1.374% |
| Cc1cccc(NC(=O)CN(C)C(=O)c2ccc(-n3cccc3)nc2)n1 | 6.082% |
| Cc1ccc(C(=O)NC(CN2CCCC2=O)c2ccccc2)c(=O)[nH]1 (stereo unspecified) | -15.69% |
| O=C(O)C1(Cc2ccc(F)cc2F)CCCN(Cc2ccccn2)C1 (stereo unspecified) | -12.03% |
| Cn1cc(CN2CCC(F)(F)C3(CCN(c4ncc(F)cn4)C3)C2)cn1.O=C(O)C(F)(F)F (stereo unspecified) | 107.8% |
| O=C1CCCN1CCN1CCCCC1Cn1cncn1 (stereo unspecified) | 1.495% |
| CCC(C)NC(=O)c1cc(S(=O)(=O)N2CCCC2)c(C)s1 (stereo unspecified) | 99.85% |
| Cc1ccc(C(=O)N2CCCC(N)CC2)cc1N1CCNC1=O (stereo unspecified) | -4.611% |
| Cc1cccc(C(=O)N2CCCn3cnc(CN4CCCC4=O)c3C2)n1 | 84.9% |
